Test systems include NCI-H23 lung; NCI-H226 lung; NCI-H322M lung; HOP-62 NSCLC; NCI-H460 lung; HOP-92 NSCLC; NCI-H522 lung; A549/ATCC NSCLC; 786-0 renal; COLO 205 colon; DU-145 prostate; K-562 leukemia; MALME-3M melanoma; MDA-MB-231 breast; RXF 393 renal; SF-268 CNS; SF-295 CNS; SF-539 CNS; UACC-257 melanoma; M14 melanoma.
Holding throughout (assay): NCI-60 one-dose screen, 48 h (100 = growth as untreated, 0 = no growth, -100 = all killed)
Common to all, as to conditions: 10 µM unless noted

The panel holds about 83,000 compounds, 20% with a hit somewhere; the sample as a whole holds those more often.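 Single-dose data. Exposure time 48 hours. Values below 10 considered active.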 Unmarked numbers belong to inactive results. Activity calls are given as the source filed them.

On to `COc1ccc(/C=C\c2cc(OC)c(OC)c(OC)c2)cc1OCC(=O)Nc1nc2ccc(OC(F)(F)F)cc2s1`, for which the growth is 35.6% in the assay on NCI-H23 lung; 74.2% in the assay on NCI-H226 lung; 73.6% in the assay on NCI-H322M lung; 53.7% in the assay with HOP-62 NSCLC; 12.4% in the assay on NCI-H460 lung; 55.9% in the assay on HOP-92 NSCLC. The growth in the assay on NCI-H522 lung is 15.8%; with A549/ATCC NSCLC, 66.5%; in the assay on 786-0 renal it was 92.6%; with COLO 205 colon, 106%; with DU-145 prostate, 6.56% (active); in the assay with K-562 leukemia, 22.9%. Further, the growth was 26.4% in the assay with MALME-3M melanoma; 36.7% with MDA-MB-231 breast; 26.4% in the assay with RXF 393 renal; 45.8% with SF-268 CNS; 40.8% in the assay on SF-295 CNS; 14% in the assay with SF-539 CNS. The growth was 58.7% with UACC-257 melanoma and 11.5% with M14 melanoma.

As to `CC(=O)[O][Hg][O]C(C)=O`, the growth is 98.4% in the assay with NCI-H23 lung; 118% in the assay with NCI-H226 lung; 89.6% with NCI-H322M lung; 100% in the assay with HOP-62 NSCLC; 101% in the assay on NCI-H460 lung; 142% in the assay on HOP-92 NSCLC. For the same compound, the growth with NCI-H522 lung was -73.9% (active); in the assay on A549/ATCC NSCLC, 103%; with 786-0 renal, 103%; with COLO 205 colon, 88.5%; in the assay with DU-145 prostate, 94.8%; with K-562 leukemia it was 29.7%. Moreover, the growth in the assay on MALME-3M melanoma was 54.3%; in the assay on MDA-MB-231 breast, 110%; with RXF 393 renal, 98.2%; in the assay with SF-268 CNS, 96.6%; in the assay with SF-295 CNS, 90.3%; in the assay on SF-539 CNS, 108%. For the same compound, the growth in the assay with UACC-257 melanoma is 90.8%; in the assay with M14 melanoma it was 88.3%.

For `O=C1C(N2CC2)=C(N2CC2)C(=O)C(N2CC2)=C1N1CC1`, the growth in the assay on NCI-H23 lung was -70% (active); in the assay on NCI-H226 lung, -63.6% (active); in the assay with NCI-H322M lung it was 3.77% (active); in the assay on HOP-62 NSCLC, -17% (active); with NCI-H460 lung, -30.9% (active); with HOP-92 NSCLC, 41.4%. Besides, the growth is -53.3% (active) in the assay with NCI-H522 lung; 6.45% (active) in the assay with A549/ATCC NSCLC; -76.2% (active) with 786-0 renal; -100% (active) with COLO 205 colon; -15.5% (active) with DU-145 prostate; 29.2% with K-562 leukemia. Also, the growth was -67.5% (active) in the assay with MALME-3M melanoma; 93.3% in the assay with MDA-MB-231 breast; -73.4% (active) in the assay with RXF 393 renal; 19.9% in the assay on SF-268 CNS; -17.9% (active) in the assay with SF-295 CNS; -67.1% (active) in the assay on SF-539 CNS. The growth in the assay on UACC-257 melanoma is -44.1% (active); with M14 melanoma, -82.4% (active).

For the compound `Clc1ccc(CO/N=C(\Cn2ccnc2)c2ccc(Cl)cc2Cl)c(Cl)c1`, the growth in the assay on NCI-H23 lung is -16.5% (active); in the assay on NCI-H226 lung, -8.01% (active); in the assay on NCI-H322M lung, 21.6%; with HOP-62 NSCLC, 107%; in the assay with NCI-H460 lung, -32.5% (active); in the assay on HOP-92 NSCLC it was -31.9% (active). Moreover, the growth with NCI-H522 lung was -45.2% (active); in the assay on A549/ATCC NSCLC it was 7.85% (active); with 786-0 renal, -45.3% (active); in the assay on COLO 205 colon, 105%; in the assay with DU-145 prostate, 21%; with K-562 leukemia, 1.68% (active). The growth in the assay on MALME-3M melanoma is -50.8% (active); with MDA-MB-231 breast it was -11.5% (active); in the assay with RXF 393 renal it was -59.8% (active); in the assay on SF-268 CNS, 11.6%; with SF-295 CNS, -13.3% (active); in the assay with SF-539 CNS, -55.1% (active). In addition, the growth in the assay on UACC-257 melanoma was 6.73% (active); with M14 melanoma, -17.4% (active).

Take `CCC1CN1CCCCN1CC1CC` (stereo not given): the growth in the assay with NCI-H23 lung is 104%; in the assay on NCI-H226 lung it was 98.3%; in the assay with NCI-H322M lung, 96.7%; with HOP-62 NSCLC it was 113%; in the assay with NCI-H460 lung, 113%; with HOP-92 NSCLC, 116%. The growth in the assay on NCI-H522 lung was 95.6%; with A549/ATCC NSCLC, 104%; in the assay with 786-0 renal it was 104%; with COLO 205 colon it was 112%; in the assay with DU-145 prostate, 108%; in the assay with K-562 leukemia it was 114%. The growth was 91.6% in the assay with MALME-3M melanoma; 96.7% with MDA-MB-231 breast; 105% in the assay with RXF 393 renal; 103% in the assay on SF-268 CNS; 95.3% in the assay on SF-295 CNS; 100% in the assay with SF-539 CNS. The growth is 97% in the assay with UACC-257 melanoma and 98% in the assay on M14 melanoma.

As to `CN(C)CC(C(=O)Cc1ccccc1)c1ccccc1` (stereo not given), the growth is 83.6% in the assay with NCI-H23 lung; 125% in the assay on NCI-H226 lung; 102% in the assay with NCI-H322M lung; 106% with HOP-62 NSCLC; 102% in the assay on NCI-H460 lung; 86.3% with HOP-92 NSCLC. In addition, the growth in the assay with NCI-H522 lung was -81.3% (active); with A549/ATCC NSCLC it was 97.5%; in the assay with 786-0 renal, 9.78% (active); in the assay with COLO 205 colon, 5.72% (active); in the assay with DU-145 prostate, -10.7% (active); with K-562 leukemia, 47.2%. In addition, the growth was 37.5% in the assay on MALME-3M melanoma; 106% in the assay with MDA-MB-231 breast; 6.5% (active) in the assay with RXF 393 renal; 30.6% in the assay on SF-268 CNS; 113% in the assay with SF-295 CNS; 5.03% (active) with SF-539 CNS. Moreover, the results for the growth with UACC-257 melanoma and in the assay with M14 melanoma were 5.79% (active) and 36%, respectively.

With `O=C(Nc1ccc(O)cc1)C(Cl)(Cl)Cl`, the growth in the assay with NCI-H23 lung is 101%; in the assay on NCI-H226 lung it was 101%; in the assay on NCI-H322M lung, 102%; in the assay on HOP-62 NSCLC, 104%; with NCI-H460 lung it was 105%; in the assay with HOP-92 NSCLC it was 105%. Besides, the growth in the assay with NCI-H522 lung is 91.2%; in the assay on A549/ATCC NSCLC, 98.4%; with 786-0 renal it was 95.2%; in the assay with COLO 205 colon, 102%; with DU-145 prostate it was 108%; in the assay with K-562 leukemia it was 98.2%. For the same compound, the growth is 96.8% in the assay on MALME-3M melanoma; 98.4% in the assay on MDA-MB-231 breast; 107% with RXF 393 renal; 101% in the assay on SF-268 CNS; 99.8% with SF-295 CNS; 93.1% in the assay with SF-539 CNS. Also, the growth in the assay on UACC-257 melanoma was 90.2%; in the assay on M14 melanoma, 91.2%.
